Compounds with a hit are over-represented: about 0.84% of the library has one in this group of screens.
PPARg SRC-3 ag – PPARgamma-driven SRC-3 recruitment agonism. P37231. biochemical PPARgamma/SRC-3 coactivator recruitment assay. activation, % at 8 µM. actives 0.26% (n = 200,000). AID 731; in the data active = activation above about 23%;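 note: 0% = DMSO and 100% = reference agonist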
Target sequence (P37231 whole entry, looked up): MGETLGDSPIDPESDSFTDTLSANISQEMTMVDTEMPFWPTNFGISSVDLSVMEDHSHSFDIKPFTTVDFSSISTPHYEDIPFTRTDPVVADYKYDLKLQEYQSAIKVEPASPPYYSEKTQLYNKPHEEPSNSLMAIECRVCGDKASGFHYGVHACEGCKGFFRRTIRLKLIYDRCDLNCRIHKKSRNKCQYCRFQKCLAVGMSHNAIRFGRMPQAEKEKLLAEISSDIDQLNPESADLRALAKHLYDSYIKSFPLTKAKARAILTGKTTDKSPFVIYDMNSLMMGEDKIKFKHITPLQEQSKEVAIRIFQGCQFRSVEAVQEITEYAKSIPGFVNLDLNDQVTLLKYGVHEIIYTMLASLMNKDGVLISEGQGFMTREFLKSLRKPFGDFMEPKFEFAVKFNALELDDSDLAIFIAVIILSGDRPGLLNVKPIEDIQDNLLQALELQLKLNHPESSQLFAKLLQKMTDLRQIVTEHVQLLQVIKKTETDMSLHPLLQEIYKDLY
PPARg SRC-1 ag – agonists of human PPARgamma SRC-1 coactivator recruitment. actives 0.41% (n = 200,000). activation, % at 8 µM. PPARgamma-SRC-1 coactivator recruitment biochemical assay. AID 631. P37231; in the data active = activation above about 19%;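 note: 0% = DMSO and 100% = reference agonist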
SRC3 TRFRET art – flags TR-FRET format artefacts in PPARgamma SRC-3 recruitment agonist screen | TR-FRET ratio at 8 µM | actives 0.39% (n = 99,000) | TR-FRET artefact counter-screen, PPARgamma/SRC-3 format; active compounds read high
SRC1 TRFRET art – TR-FRET artefact, counter-screen to PPARgamma/SRC-1 agonist assay; TR-FRET detection artefact counter-screen, emission ratio; active compounds read high; TR-FRET ratio at 8 µM; actives 0.34% (n = 99,000); in the data active = TR-FRET ratio above about 2300
PPARg SRC2 recr – agonists of SRC-2 recruitment by human PPARgamma. activation, % at 8 µM. PPARgamma LBD-SRC-2 recruitment, biochemical. actives 0.34% (n = 200,000). P37231; in the data active = activation above about 22%;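 note: 0% = vehicle and 100% = reference agonist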
SRC2 TRFRET art – flags TR-FRET format artefacts in PPARgamma SRC-2 recruitment agonist screen; TR-FRET artefact counter-screen; active compounds read high; TR-FRET ratio at 8 µM; actives 0.4% (n = 200,000)
Active calls of the source: *; . = not tested or not shown. Cut-off read from the data, not from the text of the source, unless noted: active = TR-FRET ratio above about 2000; inactive = the rest.

SMILES	PPARg SRC-3 ag	PPARg SRC-1 ag	SRC3 TRFRET art	SRC1 TRFRET art	PPARg SRC2 recr	SRC2 TRFRET art
CCC(=O)NC(=S)Nc1ccc(NC(=S)NC(=O)c2ccccc2)cc1	3	24*	1626	2679*	3	1582
COc1cc(CNc2ccc(N3CCCC3)cc2)cc(Cl)c1OC	7	-1	1865	1823	1	1390
CCOC(=O)c1ccccc1NC(=O)c1cn(-c2ccc(C)c(C)c2)c(=O)c2ccccc12	9	-1	1904	1817	130*	3144*
O=C1CCCN2N=C(SCC(=O)N3N=C(c4ccc(Br)cc4)CC3c3ccc(F)cc3)SC2=N1 (stereo unspecified)	-3	-4	2326*	2131	-2	2012*
O=c1c2cnn(-c3ccccc3)c2nc(-c2cccs2)n1-c1ccc(Cl)cc1	-10	5	.	.	-6	1373
CCN1/C(=C/C=C/C=C/c2sc3ccccc3[n+]2CC)Sc2ccccc21	339*	448*	13609*	14504*	541*	10856*
O=C(c1ccco1)N1CCN(S(=O)(=O)Cc2ccccc2Cl)CC1	-4	5	1535	1900	9	1604
O=C(CSc1nnc(-c2ccc(F)cc2)c2ccccc12)Nc1ccccc1Cl	-1	2	2763*	1880	8	1884
O=C(c1cc(-c2ccccn2)nc2c(Cl)cccc12)N1CCN(S(=O)(=O)c2ccccc2)CC1	5	10	3978*	2197	0	2813*
CCc1cc2c(=O)c(-c3nc(C)cs3)coc2cc1OC(C)C(=O)NCCO (stereo unspecified)	3	138*	1621	5866*	25*	2120*
O=c1/c(=C/c2ccc(O)c([N+](=O)[O-])c2)sc2nc3ccccc3n12	-1	-1	1579	1575	6	1432
CNC(=S)N1N=C(c2ccccc2)CC1c1ccccc1Cl (stereo unspecified)	12	13	2267*	2109	14	1821
COc1ccc2sc3ccccc3c(=O)c2c1	3	3	.	.	6	2220*
Cc1ccc(Cn2cc(SCC(=O)Nc3nccs3)c3ccccc32)cc1	2	-5	.	.	-2	2880*
Cc1ccc(NC(=S)N(CCN2CCOCC2)Cc2cc3cc4c(cc3[nH]c2=O)OCO4)cc1	-2	10	1411	1845	-5	1592
COc1cc2cccc(OC)c(=O)c2c(O)c1OC	-2	6	1498	1983	3	1681
N#Cc1c2c(c(-c3ccccc3Cl)[nH]c1=S)CCCC2	21	40*	2745*	3189*	44*	2762*
CC(NC(=O)CSC(=S)N(C)C)C12CC3CC(CC(C3)C1)C2 (stereo unspecified)	-6	11	1613	2027	3	1672
CCOC(=O)N/N=C/C=C/c1ccccc1	0	8	1437	1764	13	1732
Cc1cc2nccc(-c3cccnc3)n2n1	1	3	1423	2036	1	1622
Cc1ccc(C)c(/C=N/n2cc(-c3ccccc3)[nH]c2=S)c1	3	-3	1480	1705	5	1728
Cn1c(SCc2cccnc2)nc2c(c1=O)SCC2	0	4	1534	1719	21	2241*
CCOC(=O)c1sc2nccc(N(C)C)c2c1N=CN(C)C	27*	4	.	.	7	1529
CCOc1ccc2[nH]c(=O)c(C(c3nnnn3C3CCCCC3)N3CCN(CC)CC3)cc2c1 (stereo unspecified)	-1	5	.	.	1	1638
O=C(CN1C(=O)c2ccccc2C1=O)Nc1ccc(-c2nc3ccccc3o2)cc1	13	-1	.	.	15	1612
SMILES	PPARg SRC-3 ag	PPARg SRC-1 ag	SRC3 TRFRET art	SRC1 TRFRET art	PPARg SRC2 recr	SRC2 TRFRET art
O=C(CCN1C(=O)c2ccccc2C1=O)Nc1ccc(-c2nc3ccccc3o2)cc1	-15	19*	.	.	-4	1271
Cc1ccc(OCc2nnnn2-c2ccccc2)cc1	-2	-8	1716	1826	-8	1319
O=C(COC(=O)c1ccc(-c2nnc(-c3ccccc3)o2)cc1)c1ccccc1	3	5	1850	2073	15	2098*
COC(=O)c1ccc2c(c1)NC(=O)CS2	-2	2	1558	1887	7	1672
Cc1cc(OCC(=O)Nc2cc(-c3nn4c(C)nnc4s3)ccc2C)ccc1Cl	0	89*	.	.	-5	1568
O=C(CSc1ncnc2scc(-c3ccccc3)c12)N1CCN(c2ccccc2F)CC1	4	1	2200*	1899	1	1481
COC(=O)c1sccc1NC(=O)c1ccc(Br)s1	14	43*	.	.	10	1947

High-throughput results as filed in PubChem BioAssay.
